This note sets out measurements from PubChem BioAssay (EPA / NIEHS).

Inconclusive results are not listed. Active and inactive are the calls of the source. Rule for the calls, unless noted: active = hit-call score of the fitted dose curve at least 0.9, where 1 is the maximum; inactive = score below 0.9.

Assay [1] can be described thus: ATG_RORE_CIS: Attagene CIS-FACTORIAL HepG2 Assay for human RAR-related Orphan Receptor Element (RORE) (AID 2282959). The settings on record: HepG2 Attagene cis-factorial RORE reporter, mRNA; actives raise or lower the signal. The method, boiled down:
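Measured here: transcript induction of a cis-regulated reporter in HepG2 cells transiently transfected via FuGene 6. After 24 h, RNA was processed by RT-PCR and fluorescent capillary electrophoresis; DMSO defined baseline activity.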

Assay [2] is described as follows: ATG_Sox_CIS: Attagene CIS-FACTORIAL HepG2 Assay for human SRY-box transcription factor (SOX) (AID 2282960). The settings on record: HepG2 Attagene cis-factorial SOX reporter, mRNA; actives raise or lower the signal. The essentials: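 Using transiently transfected HepG2 cells, reporter transcription driven by cis elements was assessed 24 h after dosing. Signal was fluorescence of capillary-separated RT-PCR products, with DMSO defining baseline activity.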

Assay [3] has as its target Transcription factor Sp1 (Homo sapiens) (UniProt P08047). Kind of assay: ATG_Sp1_CIS: Attagene CIS-FACTORIAL HepG2 Assay for human Specificity Protein 1 (Sp1) (AID 2282961). The settings on record: HepG2 Sp1 cis-reporter transcription, actives raise or lower the signal. The essentials:
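After transient transfection of HepG2 cells with cis-promoter reporter units and 24 h chemical treatment, reporter transcripts were quantified by RT-PCR and capillary electrophoresis fluorescence. Gain- and loss-of-signal fitted against DMSO.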

A short description of assay [4]: ATG_SREBP_CIS: Attagene CIS-FACTORIAL HepG2 Assay for human Sterol Regulatory Element Binding (SREBP) (AID 2282962). The settings on record: HepG2 Attagene cis-factorial SREBP reporter, mRNA; actives raise or lower the signal. The essentials:
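Twenty-four hours after chemical dosing of transfected HepG2 cultures, reporter RNA was converted to cDNA, amplified, end-labelled with 6-FAM and resolved by capillary electrophoresis. Responses were fitted relative to DMSO.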

Assay [5] concerns the target Signal transducer and activator of transcription 3 (Homo sapiens) (UniProt P40763). Kind of assay: ATG_STAT3_CIS: Attagene CIS-FACTORIAL HepG2 Assay for human Signal Transducer and Activator of Transcription 3 (STAT3) (AID 2282963). The settings on record: HepG2, Attagene cis-factorial STAT3 reporter transcription; actives raise or lower the signal. The method, boiled down: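 Endogenous STAT3-responsive cis-element activity was read in transiently transfected HepG2 cells after 24 h treatment. Reporter transcripts were quantified via RT-PCR and capillary electrophoresis, with DMSO as negative control and bidirectional curve fitting.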

Assay [6] in a line: ATG_TA_CIS: Attagene CIS-FACTORIAL HepG2 Assay for human TA Basal Promoter (AID 2282964). The settings on record: HepG2 Attagene CIS-factorial TA basal promoter reporter; actives raise or lower the signal. The method, boiled down:
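Multiplexed mRNA reporter assay, HepG2, 24 h. Reporter cDNA amplified, 6-FAM primer-extended, HpaI-cut, CE-sized; DMSO = negative control and baseline.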

Assay [7] can be described thus: ATG_TCF_b_cat_CIS: Attagene CIS-FACTORIAL HepG2 Assay for human T-Cell-Factor with beta-catenin (TCF/b-cat) (AID 2282965). The settings on record: HepG2 TCF/beta-catenin cis-reporter transcription, actives raise or lower the signal. The essentials: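 Endogenous TCF/LEF activity read as reporter transcript level via RT-PCR and capillary electrophoresis fluorescence in transfected HepG2, 24 h exposure; gain or loss of signal fitted against DMSO controls.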

Assay [8] is described as follows: ATG_TAL_CIS: Attagene CIS-FACTORIAL HepG2 Assay for human TAL Basal Promoter (AID 2282966).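 Note: background control endpoint measuring basal TAL promoter reporter mRNA not a specific factor.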 Particulars: HepG2 Attagene cis-factorial TAL promoter reporter; actives raise or lower the signal. The method, boiled down: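 HepG2 cells transiently transfected with multiplexed cis-promoter reporter units, dosed 24 h. Reporter mRNA quantified by RT-PCR, 6-FAM labelling, HpaI digestion and capillary electrophoresis; TAL basal promoter serves as background control, fitted bidirectionally versus DMSO.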

Assay [9] can be described thus: ATG_TGFb_CIS: Attagene CIS-FACTORIAL HepG2 Assay for human Transforming Growth Factor (TGF) (AID 2282967). The settings on record: HepG2 Attagene CIS TGFb reporter, mRNA transcription; actives raise or lower the signal. The method, boiled down: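 Transcript-level reporter readout: HepG2 transfectants, 24 h exposure, RNA to cDNA, reporter-specific PCR, fluorescent primer extension, capillary sizing against ROX standards. Gain- or loss-of-signal relative to DMSO.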

The nature of assay [10]: ATG_VDRE_CIS: Attagene CIS-FACTORIAL HepG2 Assay for human Vitamin D Receptor Element (VDRE) (AID 2282968). The settings on record: HepG2 VDRE cis-reporter transcription, actives raise or lower the signal. The method, boiled down:
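Reporter mRNA induction, quantified by capillary electrophoresis of fluorescently labelled RT-PCR products, was read 24 h after dosing HepG2 cells carrying transiently transfected cis-regulated reporter units; gain or loss relative to DMSO.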

Assay [11] concerns the target Nuclear receptor subfamily 1 group I member 3 (Homo sapiens) (UniProt Q14994). Kind of assay: ATG_CAR_TRANS: Attagene TRANS-FACTORIAL HepG2 Assay for human Constitutive Androstane Receptor (CAR) (AID 2282969; active = hit-call score of the fitted dose curve at least 0.9, where 1 is the maximum;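 note: activators raise reporter mRNA above DMSO so AC50 marks induction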). Particulars: HepG2 Attagene TRANS-FACTORIAL CAR reporter. The essentials: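 Readout is reporter mRNA induction, quantified by fluorescent primer extension and capillary electrophoresis after RT-PCR. Cells were HepG2 transiently carrying chimeric NR-Gal4 constructs with GAL4-UAS reporters, treated for 24 h; activity scored upward from DMSO.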

For assay [12], the target named is X-box-binding protein 1 (Homo sapiens) (UniProt P17861). Kind of assay: ATG_Xbp1_CIS: Attagene CIS-FACTORIAL HepG2 Assay for human X-box Binding Protein 1 (XBP1) (AID 2282972). The settings on record: HepG2 XBP1 cis-element reporter, Attagene multiplex; actives raise or lower the signal. The method, boiled down:
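After a 24-hour chemical exposure of HepG2 cells carrying cis-regulated reporters, reporter mRNA levels are assessed. Quantification uses RT-PCR, 6-FAM labelling and capillary electrophoresis. Gain- or loss-of-signal is fitted against DMSO.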

Assay [13] deals with Estrogen receptor (Homo sapiens) (UniProt P03372). Kind of assay: ATG_ERa_TRANS: Attagene TRANS-FACTORIAL HepG2 Assay for human Estrogen Receptor alpha (ERa) (AID 2282970; active = hit-call score of the fitted dose curve at least 0.9, where 1 is the maximum). Particulars: HepG2 Attagene TRANS ERa GAL4 reporter, mRNA. The method, boiled down: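 HepG2 cells transiently transfected with multiplexed GAL4-UAS reporter units read out chimeric NR-Gal4 activity. After 24 h compound exposure, reporter mRNA was quantified by RT-PCR, 6-FAM labeling, HpaI digestion and capillary electrophoresis, relative to DMSO.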
Sequence of Estrogen receptor (Homo sapiens) (P03372 whole entry, looked up, the tested form may be a part): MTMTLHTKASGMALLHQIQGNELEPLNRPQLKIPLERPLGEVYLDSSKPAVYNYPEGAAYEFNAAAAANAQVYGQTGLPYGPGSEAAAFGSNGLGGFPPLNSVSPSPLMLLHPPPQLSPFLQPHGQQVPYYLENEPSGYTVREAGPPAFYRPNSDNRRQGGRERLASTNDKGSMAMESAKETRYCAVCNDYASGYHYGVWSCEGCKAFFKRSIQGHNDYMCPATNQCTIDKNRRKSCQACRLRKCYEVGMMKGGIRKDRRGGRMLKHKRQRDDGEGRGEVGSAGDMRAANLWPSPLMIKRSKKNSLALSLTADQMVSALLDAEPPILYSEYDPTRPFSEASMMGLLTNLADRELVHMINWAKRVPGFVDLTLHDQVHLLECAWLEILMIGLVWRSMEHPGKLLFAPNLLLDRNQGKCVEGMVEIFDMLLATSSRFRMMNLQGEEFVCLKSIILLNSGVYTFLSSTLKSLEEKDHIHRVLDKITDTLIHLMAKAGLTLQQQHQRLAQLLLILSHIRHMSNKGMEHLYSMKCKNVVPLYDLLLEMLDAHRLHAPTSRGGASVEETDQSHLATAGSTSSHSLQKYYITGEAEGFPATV

Assay [14] is described as follows: ATG_M_19_TRANS: Attagene TRANS-FACTORIAL HepG2 Assay for M19 Transcription Factor (Internal Marker) (AID 2282974; active = hit-call score of the fitted dose curve at least 0.9, where 1 is the maximum). Particulars: HepG2 Attagene TRANS-FACTORIAL M19 internal marker reporter. The essentials: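 Gain-of-signal in reporter mRNA, relative to DMSO, was scored from capillary electrophoresis fluorescence. HepG2 cells carried transiently transfected multiple reporter transcription units and were incubated with test chemicals for 24 h.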

Assay [15] addresses Bile acid receptor (Homo sapiens) (UniProt Q96RI1). Kind of assay: ATG_FXR_TRANS: Attagene TRANS-FACTORIAL HepG2 Assay for Farnesoid X Receptor (FXR) (AID 2282979; active = hit-call score of the fitted dose curve at least 0.9, where 1 is the maximum;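 note: hits raise reporter mRNA above DMSO so AC50 marks FXR activation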). The settings on record: HepG2 Attagene TRANS FXR-GAL4 reporter transcription. The essentials:
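HepG2 cells were transiently transfected with GAL4-UAS reporters driven by chimeric NR-Gal4 proteins and dosed for 24 h. Reporter mRNA was quantified by RT-PCR, fluorescent labelling, HpaI digestion and capillary electrophoresis, with gain of signal scored versus DMSO.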

Assay [16] in a line: ATG_GAL4_TRANS: Attagene TRANS-FACTORIAL HepG2 Assay for GAL4 (Internal Marker) (AID 2282976; active = hit-call score of the fitted dose curve at least 0.9, where 1 is the maximum). The settings on record: HepG2 Attagene TRANS GAL4 internal marker reporter. The essentials:
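Background-control readout: GAL4-UAS reporter transcript in transiently transfected HepG2 cells after 24 h compound exposure. Measured by RT-PCR, 6-FAM primer extension, HpaI digest and capillary electrophoresis; gain-of-signal fit versus DMSO.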

The target of assay [17] is Estrogen-related receptor gamma (Homo sapiens) (UniProt P62508). Kind of assay: ATG_ERRg_TRANS: Attagene TRANS-FACTORIAL HepG2 Assay for human Estrogen-Related Receptor gamma (ERRg) (AID 2282977; active = hit-call score of the fitted dose curve at least 0.9, where 1 is the maximum;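 note: hits increase reporter signal over DMSO so potencies reflect activators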). Particulars: HepG2 Attagene TRANS reporter, ERRg transactivation. The method, boiled down: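 HepG2 cells transiently transfected with multiplexed GAL4-UAS reporter units driven by chimeric NR-Gal4 proteins; 24 h exposure. Reporter mRNA quantified by RT-PCR, fluorescent labelling, HpaI digestion and capillary electrophoresis; gain of signal vs DMSO.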
Sequence of Estrogen-related receptor gamma (Homo sapiens) (P62508 whole entry, looked up, the tested form may be a part): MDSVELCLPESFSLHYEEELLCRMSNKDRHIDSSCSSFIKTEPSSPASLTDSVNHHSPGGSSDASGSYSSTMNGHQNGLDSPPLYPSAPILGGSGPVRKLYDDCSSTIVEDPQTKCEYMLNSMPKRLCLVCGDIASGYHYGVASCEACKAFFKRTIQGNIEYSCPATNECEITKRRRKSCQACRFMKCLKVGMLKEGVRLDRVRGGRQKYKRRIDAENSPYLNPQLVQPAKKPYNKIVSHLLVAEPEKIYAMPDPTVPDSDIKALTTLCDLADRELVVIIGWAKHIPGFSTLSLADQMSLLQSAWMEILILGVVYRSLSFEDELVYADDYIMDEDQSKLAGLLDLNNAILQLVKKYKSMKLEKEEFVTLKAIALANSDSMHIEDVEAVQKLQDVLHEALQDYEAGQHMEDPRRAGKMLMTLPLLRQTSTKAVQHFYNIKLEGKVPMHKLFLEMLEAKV

The target of assay [18] is Glucocorticoid receptor (Homo sapiens) (UniProt P04150). Kind of assay: ATG_GR_TRANS: Attagene TRANS-FACTORIAL HepG2 Assay for human Glucocorticoid Receptor (GR) (AID 2282978; active = hit-call score of the fitted dose curve at least 0.9, where 1 is the maximum;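 note: activators score as hits since higher reporter transcript over DMSO is fitted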). Particulars: HepG2 Attagene TRANS GR reporter, mRNA transcription. The essentials: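 HepG2 transient transfection, multiple reporter units, GAL4-UAS under NR-GAL4 chimera control. 24 h treatment. Reporter mRNA by RT-PCR/CE fluorescence, DMSO as negative control.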
Sequence of Glucocorticoid receptor (Homo sapiens) (P04150 whole entry, looked up, the tested form may be a part): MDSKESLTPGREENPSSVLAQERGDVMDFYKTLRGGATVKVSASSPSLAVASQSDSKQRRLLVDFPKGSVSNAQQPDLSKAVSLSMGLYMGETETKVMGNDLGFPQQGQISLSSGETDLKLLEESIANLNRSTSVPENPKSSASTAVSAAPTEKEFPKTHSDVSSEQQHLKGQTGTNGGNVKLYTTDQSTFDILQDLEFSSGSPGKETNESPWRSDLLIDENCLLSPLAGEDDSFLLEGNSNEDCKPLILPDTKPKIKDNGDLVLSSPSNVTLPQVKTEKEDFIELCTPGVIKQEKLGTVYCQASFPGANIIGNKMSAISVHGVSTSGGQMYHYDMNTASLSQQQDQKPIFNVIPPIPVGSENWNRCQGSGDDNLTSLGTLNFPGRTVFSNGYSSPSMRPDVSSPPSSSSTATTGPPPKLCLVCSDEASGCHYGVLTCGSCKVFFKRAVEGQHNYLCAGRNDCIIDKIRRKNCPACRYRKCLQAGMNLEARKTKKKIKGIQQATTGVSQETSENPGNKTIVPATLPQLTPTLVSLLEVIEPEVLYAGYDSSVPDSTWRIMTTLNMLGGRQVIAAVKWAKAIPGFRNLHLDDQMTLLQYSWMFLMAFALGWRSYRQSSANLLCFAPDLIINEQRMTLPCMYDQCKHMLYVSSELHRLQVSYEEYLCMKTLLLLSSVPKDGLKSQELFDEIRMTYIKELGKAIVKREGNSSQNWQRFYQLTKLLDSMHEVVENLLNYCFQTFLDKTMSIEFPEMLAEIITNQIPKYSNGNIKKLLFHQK

Sequence of Signal transducer and activator of transcription 3 (Homo sapiens) (P40763 whole entry, looked up): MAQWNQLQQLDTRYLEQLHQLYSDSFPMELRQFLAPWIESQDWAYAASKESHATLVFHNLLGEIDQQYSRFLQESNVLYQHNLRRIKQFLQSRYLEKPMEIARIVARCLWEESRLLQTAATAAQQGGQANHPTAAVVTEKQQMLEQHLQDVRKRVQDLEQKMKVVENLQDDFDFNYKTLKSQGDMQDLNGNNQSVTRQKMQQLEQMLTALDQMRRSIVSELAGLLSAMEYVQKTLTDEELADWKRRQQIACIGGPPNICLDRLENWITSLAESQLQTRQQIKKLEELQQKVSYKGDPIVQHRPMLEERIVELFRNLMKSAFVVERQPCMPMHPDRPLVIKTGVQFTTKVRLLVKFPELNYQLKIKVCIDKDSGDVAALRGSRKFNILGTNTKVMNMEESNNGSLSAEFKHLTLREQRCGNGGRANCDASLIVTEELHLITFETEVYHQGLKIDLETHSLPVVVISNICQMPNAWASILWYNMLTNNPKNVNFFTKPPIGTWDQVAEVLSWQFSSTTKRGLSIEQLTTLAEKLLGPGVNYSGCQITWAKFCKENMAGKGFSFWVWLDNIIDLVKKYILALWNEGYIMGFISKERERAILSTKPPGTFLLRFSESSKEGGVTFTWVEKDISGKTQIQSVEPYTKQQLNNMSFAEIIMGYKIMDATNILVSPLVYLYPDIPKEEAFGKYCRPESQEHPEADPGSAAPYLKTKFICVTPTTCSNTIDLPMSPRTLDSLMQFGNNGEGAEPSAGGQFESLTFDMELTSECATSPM
Sequence of Transcription factor Sp1 (Homo sapiens) (P08047 whole entry, looked up): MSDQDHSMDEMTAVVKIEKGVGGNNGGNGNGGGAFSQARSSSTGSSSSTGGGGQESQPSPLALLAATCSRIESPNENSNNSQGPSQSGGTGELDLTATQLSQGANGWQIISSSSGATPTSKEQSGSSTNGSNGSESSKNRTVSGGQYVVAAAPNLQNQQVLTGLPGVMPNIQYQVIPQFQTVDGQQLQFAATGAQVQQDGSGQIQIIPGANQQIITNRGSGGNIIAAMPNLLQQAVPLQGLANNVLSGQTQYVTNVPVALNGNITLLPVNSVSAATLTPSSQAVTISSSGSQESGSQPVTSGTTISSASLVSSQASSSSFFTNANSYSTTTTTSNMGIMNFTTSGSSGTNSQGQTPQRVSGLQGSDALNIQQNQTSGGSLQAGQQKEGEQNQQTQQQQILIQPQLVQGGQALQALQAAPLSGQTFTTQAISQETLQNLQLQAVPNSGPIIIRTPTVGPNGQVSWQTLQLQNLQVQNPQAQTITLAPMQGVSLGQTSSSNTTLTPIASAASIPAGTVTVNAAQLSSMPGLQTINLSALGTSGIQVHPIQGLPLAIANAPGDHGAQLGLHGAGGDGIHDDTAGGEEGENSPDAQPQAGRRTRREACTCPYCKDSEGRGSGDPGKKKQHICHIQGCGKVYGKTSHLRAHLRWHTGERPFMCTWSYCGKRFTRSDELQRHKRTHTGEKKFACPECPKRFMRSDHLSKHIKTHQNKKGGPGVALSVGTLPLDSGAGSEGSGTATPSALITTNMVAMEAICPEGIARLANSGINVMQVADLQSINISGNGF
Sequence of X-box-binding protein 1 (Homo sapiens) (P17861 whole entry, looked up): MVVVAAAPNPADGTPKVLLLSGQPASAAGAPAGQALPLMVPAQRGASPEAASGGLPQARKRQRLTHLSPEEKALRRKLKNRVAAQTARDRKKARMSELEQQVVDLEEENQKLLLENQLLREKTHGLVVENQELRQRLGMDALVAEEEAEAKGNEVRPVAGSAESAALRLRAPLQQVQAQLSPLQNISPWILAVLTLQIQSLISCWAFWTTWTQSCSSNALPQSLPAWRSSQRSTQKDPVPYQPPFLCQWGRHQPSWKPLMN
Sequence of Nuclear receptor subfamily 1 group I member 3 (Homo sapiens) (Q14994 whole entry, looked up, the tested form may be a part): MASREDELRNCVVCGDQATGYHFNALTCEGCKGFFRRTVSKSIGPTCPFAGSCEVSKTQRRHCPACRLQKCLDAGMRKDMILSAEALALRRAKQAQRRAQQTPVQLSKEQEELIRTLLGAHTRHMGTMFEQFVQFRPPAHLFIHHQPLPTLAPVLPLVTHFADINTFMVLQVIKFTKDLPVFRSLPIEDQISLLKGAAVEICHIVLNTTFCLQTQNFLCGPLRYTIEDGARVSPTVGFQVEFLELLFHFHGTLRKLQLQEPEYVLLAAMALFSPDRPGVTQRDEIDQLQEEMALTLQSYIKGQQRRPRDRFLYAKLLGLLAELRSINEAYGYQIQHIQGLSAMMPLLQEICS
Sequence of Bile acid receptor (Homo sapiens) (Q96RI1 whole entry, looked up, the tested form may be a part): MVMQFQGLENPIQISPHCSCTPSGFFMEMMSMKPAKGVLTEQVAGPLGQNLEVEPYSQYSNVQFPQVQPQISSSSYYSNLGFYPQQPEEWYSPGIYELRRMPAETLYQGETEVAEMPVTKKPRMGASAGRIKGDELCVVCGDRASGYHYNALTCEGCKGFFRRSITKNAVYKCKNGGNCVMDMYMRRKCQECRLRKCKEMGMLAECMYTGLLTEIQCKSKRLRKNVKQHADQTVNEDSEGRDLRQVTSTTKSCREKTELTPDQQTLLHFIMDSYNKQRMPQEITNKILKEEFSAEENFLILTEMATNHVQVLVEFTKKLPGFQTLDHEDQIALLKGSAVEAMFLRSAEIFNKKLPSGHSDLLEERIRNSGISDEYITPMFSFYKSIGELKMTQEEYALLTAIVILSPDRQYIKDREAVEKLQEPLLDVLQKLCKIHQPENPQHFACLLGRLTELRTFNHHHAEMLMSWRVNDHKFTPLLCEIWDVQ

As for `NC(=O)CCl`, the compound was called inactive in assay [1], in [2], in assay [3], in assay [4], in assay [5] and in assay [6]. The compound was called inactive in assay [7], in assay [8], in assay [9], in [10], in assay [11] and in assay [12].
As for `CC(C)[C@@H](Nc1ccc(C(F)(F)F)cc1Cl)C(=O)OC(C#N)c1cccc(Oc2ccccc2)c1` (some centres undefined), the compound was called inactive in assay [1], in assay [2], in [3], in assay [4], in [5] and in assay [6]. The compound was called inactive in assay [7], in assay [8], in assay [9], in assay [11], in assay [13] and in [12]. The call in [14] and in assay [15] was inactive. Besides, the AC50 (as a rule, the concentration at which the activity in the assay is half-maximal) in assay [10] was 0.734 µM (active).
Consider `Oc1cccc(-c2ccccc2)c1`, for which the outcome in assay [1], in assay [2], in [5], in assay [6], in [7] and in assay [8] was inactive. Moreover, the call in [9], in assay [11], in assay [12], in [16], in [17] and in assay [18] was inactive. Further, the AC50 in assay [3] was 168 µM (active); in [4], 64.2 µM (active); in [10], 66.3 µM (active); in assay [13], 6.57 µM (active).
For the compound `CCCSP(=S)(OCC)Oc1ccc(SC)cc1` (centres undefined), the compound was classed as inactive in assay [1], in assay [2], in assay [3], in assay [4], in [5] and in assay [6]. Besides, the compound was classed as inactive in assay [7], in [8], in assay [11], in assay [12], in assay [14] and in assay [17]. The result in assay [15] was inactive. Moreover, the results for the AC50 in assay [9], in [10] and in assay [13] were 100 µM (active), 4.63 µM (active) and 4.92 µM (active), respectively.
